From the supplement of paper PMC9135407
Structures can show the parent of a compound that is named as a salt. About 620 (11%) of roughly 5,800 compounds showed activity. The sample as a whole holds a higher share of actives than the screen did. A number with no mark means an inactive call.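 Rule for the calls: active = score above a cut-off or among the top three wells of a plate; in these data no inactive exceeds 0.85.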

Tested on: primary human hepatic stellate cells (donor 1)
Test: scaled lipid accumulation score (0 = DMSO-like, 1 = nortriptyline-like); higher = stronger HSC inactivation (lipid re-accumulation), active = hit call of the paper
Settings: 48 h
[1] = library stock concentration: 3.33 mM
[2] = library stock concentration: 10 mM
[3] = library stock concentration: 1 mM
[4] = library stock concentration: 80 uM
[5] = library stock concentration: 400 uM
[6] = library stock concentration: 2 mM

CC(C)n1cnc2c(NCc3ccccc3O)nc(NCCCO)nc21 [Cdk Inhibitor, p35]
scaled lipid accumulation score [1]: ≤ 0

N[C@@H](Cc1cc(I)c(Oc2cc(I)c(O)c(I)c2)c(I)c1)C(=O)O [L-Thyroxine]
scaled lipid accumulation score [1]: ≤ 0
scaled lipid accumulation score [2]: ≤ 0

N[C@@H](Cc1cc(I)c(Oc2cc(I)c(O)c(I)c2)c(I)c1)C(=O)O
scaled lipid accumulation score [2]: ≤ 0

N[C@@H](Cc1cc(I)c(Oc2cc(I)c(O)c(I)c2)c(I)c1)C(=O)O [Levothyroxine]
scaled lipid accumulation score (library stock concentration: 2.6 mM): ≤ 0

c1ccc(C(OC2CCN(CCCc3nn[nH]n3)CC2)c2ccccc2)cc1
scaled lipid accumulation score [3]: ≤ 0

O=C1c2ccc(O)c(O)c2C(=O)c2c(O)ccc(O)c21 [Quinalizarin]
scaled lipid accumulation score [2]: ≤ 0

CCCCCCCCCCCCCCCCCC(=O)NCCO [Stearoyl Ethanolamide]
scaled lipid accumulation score [3]: ≤ 0

CC(C)OC(=O)CCC/C=C\C[C@@H]1[C@@H](/C=C/[C@H](O)C2Cc3ccccc3C2)[C@@H](F)C[C@@H]1O [AL 8810 isopropyl ester]
scaled lipid accumulation score [3]: ≤ 0

CCCCCCOC(=O)[C@]1(O)C[C@@H]2O[C@@]1(C)n1c3ccccc3c3c4c(c5c6ccccc6n2c5c31)C(=O)NC4
scaled lipid accumulation score (library stock concentration: 900 uM): 0.034
scaled lipid accumulation score [1]: ≤ 0

CN[C@@H]1C[C@H]2O[C@@](C)([C@@H]1OC)n1c3ccccc3c3c4c(c5c6ccccc6n2c5c31)C(=O)N[C@H]4O
scaled lipid accumulation score [1]: 1.21 (active)

Cc1ncc(COP(=O)([O-])[O-])c(CN(CCN(CC(=O)O)Cc2c(COP(=O)([O-])O)cnc(C)c2O)CC(=O)O)c1O.[Mn].[Na+].[Na+].[Na+]
scaled lipid accumulation score [2]: 0.072

CC(C)CCCCCCC/C=C\C(=O)O [cis-.DELTA.2-11-methyl-Dodecenoic Acid]
scaled lipid accumulation score [3]: 0.068

CCOc1ccc(Nc2nc(-c3c(C)nc4ccccn34)cs2)cc1
scaled lipid accumulation score [2]: 0.446

CCCCC[C@H](O)/C=C/[C@H]1[C@H](O)CC(=O)[C@@H]1CC(=O)CCCCC(=O)O [6-keto Prostaglandin E1]
scaled lipid accumulation score [3]: ≤ 0

O=C(NC1CC1)c1cccc(-c2ccc3c(NC(=O)C4CC4)n[nH]c3c2)c1
scaled lipid accumulation score [4]: ≤ 0
scaled lipid accumulation score [5]: ≤ 0
scaled lipid accumulation score [6]: ≤ 0
scaled lipid accumulation score [2]: ≤ 0

C[C@H](Nc1ncnc2nc[nH]c12)c1cc2cccc(Cl)c2c(=O)n1-c1ccccc1
scaled lipid accumulation score [1]: ≤ 0
scaled lipid accumulation score [2]: ≤ -0.001

CCN(CC)Cc1ccc2cc(COC(=O)Nc3ccc(C(=O)NO)cc3)ccc2c1.Cl.O [Givinostat (ITF2357)]
scaled lipid accumulation score [1]: 0.903 (active)
scaled lipid accumulation score [2]: 0.897 (active)

CCCCN(Cc1ccc(C(=O)NO)cc1)C(=O)Nc1ccccc1 [Nexturastat A]
scaled lipid accumulation score [1]: ≤ -0.009
scaled lipid accumulation score [2]: 0.176

CCN(CC)CCNC(=O)c1ccc(NC(C)=O)cc1 [N-Acetylprocainamide hydrochloride]
scaled lipid accumulation score [2]: ≤ 0

CCN(CC)CCNC(=O)c1ccc(NC(C)=O)cc1 [Acecainide hydrochloride]
scaled lipid accumulation score (library stock concentration: 6.4 mM): ≤ 0

COc1ccc(S(=O)(=O)N2c3ccc(Cl)cc3[C@](O)(c3ccccc3Cl)[C@@H]2C(=O)N2CCC[C@H]2C(N)=O)cc1OC
scaled lipid accumulation score [2]: 0.02

O=C(O)c1cc(=O)c2cccc(O)c2[nH]1 [Xanthurenic acid]
scaled lipid accumulation score [2]: ≤ 0

O=C(Nc1cc2cc[nH]c2cn1)c1ccccc1
scaled lipid accumulation score [1]: ≤ -0.009
scaled lipid accumulation score [2]: ≤ 0

Cc1ccc(C(=O)Nc2ccc(CN3CCN(C)CC3)c(C(F)(F)F)c2)cc1C#Cc1cnc2cccnn12 [listing 1 of 3 here]
scaled lipid accumulation score [4]: 0.459
scaled lipid accumulation score [2]: 0.533

Cc1ccc(C(=O)Nc2ccc(CN3CCN(C)CC3)c(C(F)(F)F)c2)cc1C#Cc1cnc2[nH]ncc2c1
scaled lipid accumulation score [1]: 0.479
scaled lipid accumulation score [2]: 0.258

Cc1ccc(C(=O)Nc2ccc(CN3CCN(C)CC3)c(C(F)(F)F)c2)cc1C#Cc1cnc2cccnn12 [listing 2 of 3 here]
scaled lipid accumulation score [5]: 0.949 (active)
scaled lipid accumulation score [6]: 1.1 (active)
scaled lipid accumulation score [2]: 1.14 (active)

COC(=O)N1CCN(Cc2cccc(NC(=O)Nc3ccc(C)nc3)c2F)CC1
scaled lipid accumulation score [1]: ≤ 0
scaled lipid accumulation score [2]: 0.038

Cc1ccc(C(=O)Nc2ccc(CN3CCN(C)CC3)c(C(F)(F)F)c2)cc1C#Cc1cnc2cccnn12 [listing 3 of 3 here]
scaled lipid accumulation score [1]: 1.06 (active)

CCN1CCN(Cc2ccc(Nc3ncc4c(n3)N(C)c3ccccc3C(=O)N4C)cc2C(F)(F)F)CC1
scaled lipid accumulation score [4]: 0.012
scaled lipid accumulation score [5]: 0.132
scaled lipid accumulation score [6]: 0.243
scaled lipid accumulation score [2]: 0.479

CCN1CCN(Cc2ccc(NC(=O)c3ccc(C)c(Oc4ccnc5[nH]ccc45)c3)cc2C(F)(F)F)CC1
scaled lipid accumulation score [4]: 0.069
scaled lipid accumulation score [5]: 0.308
scaled lipid accumulation score [6]: 0.809
scaled lipid accumulation score [2]: 0.792

CCN1CCN(Cc2ccc(NC(=O)c3ccc(C)c(/C=C/c4cnc5[nH]ccc5c4OC)c3)cc2C(F)(F)F)CC1
scaled lipid accumulation score [6]: 0.888 (active)
scaled lipid accumulation score [2]: 1.11 (active)

CCCCC/C=C\C/C=C\CCCC/C=C\CCCC(=O)O [5(Z),11(Z),14(Z)-Eicosatrienoic Acid]
scaled lipid accumulation score [3]: ≤ 0

CC(S)C(=O)NCC(=O)O (stereo not given) [Tiopronin]
scaled lipid accumulation score [1]: ≤ 0
scaled lipid accumulation score [2]: ≤ 0

CC(S)C(=O)NCC(=O)O (stereo not given)
scaled lipid accumulation score [2]: ≤ 0

CCCCCCCC/C=C\CCCCCCCCCCCC(=O)O [13(Z)-Docosenoic Acid]
scaled lipid accumulation score [3]: 0.016

CCC(CO)Nc1nc(NCc2ccccc2)c2ncn(C(C)C)c2n1 [Roscovitine, (S)-Isomer]
scaled lipid accumulation score [1]: ≤ 0

CC1(C)S[C@@H]2[C@H](/N=C/N3CCCCCC3)C(=O)N2[C@H]1C(=O)O
scaled lipid accumulation score [2]: ≤ 0

CCCCC[C@@](C)(O)/C=C/[C@H]1C=CC(=O)[C@@H]1C/C=C\CCCC(=O)O [15(R)-15-methyl Prostaglandin A2]
scaled lipid accumulation score [3]: ≤ 0

CCCCc1c(-c2ccc(O)cc2)[nH]c2nccnc12 [Aloisine A, RP107]
scaled lipid accumulation score [1]: ≤ 0

O=C(O)COc1cccc(-c2ocnc2-c2nc(-c3ccccc3)c(-c3ccccc3)o2)c1
scaled lipid accumulation score [2]: ≤ -0.006

OCCOCCN1CCN(C2=Nc3ccccc3Sc3ccccc32)CC1 [Quetiapine Fumarate]
scaled lipid accumulation score [1]: 0.061

OCCOCCN1CCN(C2=Nc3ccccc3Sc3ccccc32)CC1
scaled lipid accumulation score [2]: 0.251

OCCOCCN1CCN(C2=Nc3ccccc3Sc3ccccc32)CC1 [Quetiapine]
scaled lipid accumulation score (library stock concentration: 5.2 mM): ≤ 0

CN1CCN(C2=Nc3ccccc3Sc3ccc(Cl)cc32)CC1 [Clothiapine]
scaled lipid accumulation score (library stock concentration: 5.8 mM): 0.413

OCCOCCN1CCN(C2=Nc3ccccc3Sc3ccccc32)CC1 [Quetiapine fumarate]
scaled lipid accumulation score (library stock concentration: 2.3 mM): 0.28

O=C(O)C=CC(=O)O.OCCOCCN1CCN(C2=Nc3ccccc3Sc3ccccc32)CC1.OCCOCCN1CCN(C2=Nc3ccccc3Sc3ccccc32)CC1 [Quetiapine Fumarate]
scaled lipid accumulation score [2]: 1.06 (active)

CCCCC[C@@H](O)/C=C/[C@H]1C(=O)C[C@H](O)[C@@H]1C/C=C\CCCC(=O)O [15(R)-Prostaglandin D2]
scaled lipid accumulation score [3]: ≤ 0

O=C([O-])[C@H]1/C(=C/CO)O[C@@H]2CC(=O)N21.[Li+] [Clavulanate lithium]
scaled lipid accumulation score (library stock concentration: 9.7 mM): ≤ 0

CCS(=O)(=O)Nc1ccc2[nH]c(O)c(C(=Nc3ccc(CN4CCCCC4)cc3)c3ccccc3)c2c1 [Hesperadin]
scaled lipid accumulation score [1]: ≤ 0
scaled lipid accumulation score [2]: 0.147

Cl.N=C(N)NCCC[C@H](N)C(=O)O
scaled lipid accumulation score [2]: ≤ 0

O=S(=O)(O)Oc1ccc(C(c2ccc(OS(=O)(=O)O)cc2)c2ccccn2)cc1 [Sodium Picosulfate]
scaled lipid accumulation score [1]: ≤ 0
scaled lipid accumulation score [2]: ≤ -0.001

Cc1ccc(C(=O)Nc2cccc(C(F)(F)F)c2)cc1Nc1nc(-c2cccnc2)nc2c1cnn2C [listing 1 of 2 here]
scaled lipid accumulation score [1]: 0.942 (active)
scaled lipid accumulation score [2]: 0.959 (active)

Cc1ccc(C(=O)Nc2cccc(C(F)(F)F)c2)cc1Nc1nc(-c2cccnc2)nc2c1cnn2C [listing 2 of 2 here]
scaled lipid accumulation score [4]: ≤ -0.016
scaled lipid accumulation score [5]: ≤ -0.016
scaled lipid accumulation score [6]: ≤ -0.016
scaled lipid accumulation score [2]: 0.726

Cc1ccc(C(=O)Nc2cccc(C(F)(F)F)c2)cc1Nc1cncc(C(N)=O)c1
scaled lipid accumulation score [4]: ≤ 0
scaled lipid accumulation score [5]: 0.035
scaled lipid accumulation score [6]: ≤ 0
scaled lipid accumulation score [2]: 0.142

Nc1ncnc2c1ncn2[C@@H]1O[C@H](COP(=O)(O)CP(=O)(O)OP(=O)(O)O)[C@H](O)C1O (stereo partly drawn) [alpha,beta-Methylene adenosine 5'-triphosphate dilithium]
scaled lipid accumulation score [2]: 0.242

CCCCC/C=C\C/C=C\C/C=C\C/C=C\CCCC(=O)S[C@H](COCCCCCCCCCCCCCCCC)COP(=O)([O-])OCC[N+](C)(C)C [Arachidonoyl thio-PC]
scaled lipid accumulation score [3]: ≤ 0

CC(/C=C/C(=O)NO)=C\[C@@H](C)C(=O)c1ccc(N(C)C)cc1 [Trichostatin A]
scaled lipid accumulation score [3]: 0.793 (active)

CC(/C=C/C(=O)NO)=C\[C@@H](C)C(=O)c1ccc(N(C)C)cc1 [Trichostatin-A]
scaled lipid accumulation score (library stock concentration: 16.5 mM): 0.589

CC(C=CC(=O)NO)=CC(C)C(=O)c1ccc(N(C)C)cc1 (stereo not given) [Trichostatin A (TSA)]
scaled lipid accumulation score [1]: 0.515
scaled lipid accumulation score [2]: 0.663

CCCSc1nc(N[C@@H]2C[C@H]2c2ccc(F)c(F)c2)c2nnn([C@@H]3C[C@H](OCCO)[C@@H](O)[C@H]3O)c2n1 [Ticagrelor]
scaled lipid accumulation score [1]: ≤ 0
scaled lipid accumulation score [2]: 0.193

CSc1nc(N)c2ncn([C@@H]3O[C@H](COP(=O)(O)OP(=O)(O)O)[C@H](O)C3O)c2n1 (stereo not given in full)
scaled lipid accumulation score [2]: 0.082

CO/N=C1\C[C@]2(C[C@@H]3C[C@@H](C/C=C(\C)C[C@@H](C)/C=C/C=C4\CO[C@@H]5[C@H](O)C(C)=C[C@@H](C(=O)O3)[C@]45O)O2)O[C@H](/C(C)=C/C(C)C)[C@H]1C
scaled lipid accumulation score [2]: ≤ 0
